Source: PubChem
A selection: hits, their analogues and other compounds. The true share with any hit is near 6.2%.
MARV entry inh = qHTS for inhibitors of binding or entry into cells for Marburg Virus. Marburg virus pseudotyped entry inhibition, cell reporter. Potency, µM (highest dose often 37.8 µM), without a hit: at the highest dose activity change, negative = inhibition, usual class: inhibitors. 300,000 compounds, 1.8% hits. AID 540276, 2011; calls by dose curve; tested in HEK293 cells; further: potency means the concentration at half of the fitted maximal effect
LASV entry inh = qHTS for Inhibitors of binding or entry into cells for Lassa Virus; Potency, µM (titrated, usually from 37.9 µM), without a hit: top-dose activity change, negative = inhibition, actives largely listed as inhibitors; 300,000 compounds, 1.2% hits; AID 540256, 2011; Lassa virus pseudotype entry inhibition, cell reporter; calls by dose curve; tested in HEK293 cells; further: potency means the concentration at half of the fitted maximal effect; nearly all actives have a fitted effect of over 50% in size
HCMV antiviral = qHTS Assay for inhibitors of the human cytomegalovirus (HCMV). HFF cells, HCMV-luciferase reporter, 72 h; stronger effect = lower value. activity change, negative = inhibition, % at 57.5 µM. 410,000 compounds, 4.5% hits; in the data active means activity change below about -60%; inconclusive means no clear call, values can overlap the other calls; inactive means above about -39%
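Compounds were evaluated in HFFs infected with an HCMV luciferase reporter virus (MOI 1 PFU/cell). Luciferase in lysates collected 72 h post infection served as the replication measure.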
FMDV inh = High Throughput Screening for Foot and Mouth Disease Virus Antivirals; Potency, µM (top dose mostly 57.9 µM), without a hit: at the top dose activity change, negative = inhibition, hits mostly inhibitors; FMDV antiviral cell-based qHTS; 410,000 compounds, 1.2% hits; calls by dose curve; tested in HEK293T cells; further: read-out not given here; potency means the concentration at half of the fitted maximal effect; nearly all actives have a fitted effect of over 45% in size
* marks the source's active call; other numbers are inactive results; ? = inconclusive; . = no result given; [ ] = another dose, or the depositor's remark. On the % scale 0 is the no-effect control and ±100 the full control effect.

SMILES	MARV entry inh	LASV entry inh	HCMV antiviral	FMDV inh
COc1ccc(C2CC(c3cccc(F)c3)=NN2c2ccc(S(N)(=O)=O)cc2)cc1 (centres undefined)	0%	.	4	?
COc1cccc(CNCCC2=C3C=CC=CC3N=C2)c1 (centres undefined)	11µM*	.	.	.
CCOC(=O)c1cnc2c(cnn2C)c1NCCCn1ccnc1	-14%[46.1 µM]	-12%	-25	4%
COc1ccc(-c2nnc(SCC(=O)Nc3cccc(C)c3)s2)cc1	.	18%[46.1 µM]	5	-18%
CCCCn1c(N)c(NCC(C)C)c(=O)[nH]c1=O	0%	16%	-91*	-13%
Cc1nn(CCC(=O)NCCc2ccccc2Cl)c(=O)c2nn(-c3ccccc3)c(C)c12	.	.	-62*	-14%
O=C(O)C1CC=CCC1C(=O)Nc1ccc(S(=O)(=O)N2CCCc3ccccc32)cc1 (centres undefined)	2.1µM*	3.3µM*	-76*	-10%
COc1ccc(CNC(=O)c2c(C)oc3c2C(=O)c2ccccc2C3=O)cc1	6%	-14%	?	?
O=C(Nc1nc2c(Cl)cccc2s1)c1ccc(S(=O)(=O)N2CCc3ccccc32)cc1	.	?	-29	?
COc1cc2nc(NC(=O)c3ccc(S(=O)(=O)N4CCc5ccccc54)cc3)sc2cc1OC	.	-24%[46.1 µM]	-72*	?
O=C(c1ccc2c(c1)N(Cc1ccccc1)C(=O)c1ccccc1S2(=O)=O)N1CCCCCC1	-24%[46.1 µM]	?	-37	23%
CN=c1sc(C(=O)Nc2cccc(Cl)c2)cc(=O)n1C	?	?	-66*	-22%
CNC(=O)c1cc(S(=O)(=O)NCc2ccncc2)ccc1OC	.	.	?	-14%
CC(C)(C)S(=O)(=O)/C(C#N)=N/Nc1ccc(Cl)cc1	-16%[46.1 µM]	?	-82*	?
CCOC(=O)Cc1c(-c2cccc(Cl)c2)nc2c3ccccc3ccn12	.	.	30	-25%
C=CCNC(=S)/N=C/c1c(O)[nH]c(=O)[nH]c1=O	-1%[46.1 µM]	-11%	?	-7%
Cc1ccc(C(NC(=O)C2CCN(CCCOc3ccccc3)CC2)c2ccccn2)cc1 (centres undefined)	.	.	-14	2%
CC(C)c1ccc2c(c1)[C@H]1OCC[C@H]1[C@@H](c1cccs1)N2	?	?	104	-18%
O=C(NCCNc1ccc([N+](=O)[O-])cc1)c1cccc(Br)c1	7%	-1%	-20	-9%
O=C1c2[nH]nc(-c3ccccc3O)c2C(c2cccc(Cl)c2)N1Cc1ccco1 (centres undefined)	13µM*	?	14	?
COc1ccc(OC)c(NC(=O)CCCC(=O)NC2CCCCC2)c1	.	.	1	-3%
CC(C)N1CC=C(c2c[nH]c3ccccc23)CC1	7%	?	-67*	?
CC1(C)C[C@H]2C3=CCC4[C@@]5(C)CC[C@H](O)[C@@](C)(CO)C5CC[C@@]4(C)[C@]3(C)C[C@@H](O)[C@@]2(CO)[C@@H](O)[C@@H]1O (some centres undefined)	.	.	-73*	-18%
Cc1cc(NC(=O)COC(=O)c2ccc(Cl)cc2)no1	.	.	16	-15%
CC(C)N(C(=S)Nc1cc(S(=O)(=O)N2CCOCC2)ccc1Cl)c1ccccc1	?	0%	-9	-2%
SMILES	MARV entry inh	LASV entry inh	HCMV antiviral	FMDV inh
Cc1ccc(C(=O)N2CCN(C)CC2)cc1S(=O)(=O)N1CCOCC1	8%	14%	-35	6%
CCn1c(=O)c(C(=O)Nc2ncccc2O)c(O)c2ccccc21	?	25%	54	-24%
Cc1ccc(NS(=O)(=O)c2cc([N+](=O)[O-])ccc2NNC(=S)Nc2cccc(Cl)c2)c(C)c1	?	?	.	-8%
Cc1ccc(NC2(c3nnnn3-c3c(C)cccc3C)CCCCC2)cc1	?	?	-74*	-9%
COCCCN=C1NN=C(c2cc(C)n(Cc3ccccc3Cl)c2C)CS1	?	?	-65*	-6%
Cc1ncc([N+](=O)[O-])n1CC(=O)NC(C)(C)C	?	?	-2	6%
CC(C)N[C@@H](C)Cc1ccc(I)cc1	16µM*	.	.	.
Cc1nc2scc(-c3ccccc3)c2c(=O)n1N=C1C=CC(=O)C=C1	?	-21%	?	28µM*
Cc1ccc(-c2[nH]nc(N)c2N=Nc2ccccc2C)cc1	8.2µM*	?	-65*	3%
COc1ccc2c(c1)CCc1c(C(=O)Nc3c(C)nn(Cc4ccccc4Cl)c3C)noc1-2	?	-19%[46.1 µM]	?	-3%
Cc1ccccc1Nc1ccc(S(=O)(=O)N2CCOCC2)cc1[N+](=O)[O-]	-4%	?	3	-7%
CC1(C)CN2C(c3ccc(Cl)cc3)N2C1 (centres undefined)	12%	-1%	-75*	17%
CCCCCSc1cc(OC)c(CCN(C)C)cc1OC	?	?	-37	-1%
Cc1cccc(NC(=O)CSc2cc(C(=O)c3nccn3C)c3ccccc3n2)c1	6%	?	10	0%
O=C(c1cc(COc2cccc3cnccc23)on1)N1CCCC(CCCO)C1 (centres undefined)	.	.	-86*	32µM*
CCc1nc2ccc(C(=O)NCc3cccs3)cn2c1N(CC)CCN(C)C	.	.	-9	-8%
COc1cc(OC)c(/C=C2\C(=O)Nc3ccccc32)c(OC)c1	.	.	-33	28µM*
O=c1[nH][nH]c(-c2ccccc2)c1C=Nc1ccc(F)cc1F	.	.	-21	-11%
COc1ccc(-c2cnc3c(NC(C)=O)cc(-c4ccsc4)cn23)cc1OC	.	.	.	-16%
CCCCCCCCCCCCCCCC[N+](C)(C)CC	.	.	-96*	-9%
C/C=C/C=N\NC(=O)c1ccncc1	.	.	-14	-20%
COc1cccc(N2CCN(C3CCCC(C)C3)CC2)c1 (centres undefined)	-28%	-6%	28	11%
CCN1/C(=C\C=C2\C(=O)N(c3ccccc3)C(=S)N2C)Sc2ccccc21	15%[46.1 µM]	?	-64*	?
CCC1CCCCN1CCCNC(=O)C1CCN(S(=O)(=O)N2CCC3(CC2)OCCO3)CC1 (centres undefined)	.	.	19	-4%
CCN(CC(=O)Nc1cc(Cl)ccc1C)C(=O)C1CCN(c2ncnc3sc(C)c(C)c23)CC1	.	.	0	18µM*
SMILES	MARV entry inh	LASV entry inh	HCMV antiviral	FMDV inh
COCCn1c(C)cc(/C=C2/NC(=O)N(c3cccc(Cl)c3)C2=O)c1C	.	.	-66*	-21%
Clc1ccc(/C=C/c2nc3ccccc3[nH]2)cc1	8.2µM*	?	?	-71%
O=C(COc1ccc(S(=O)(=O)N2CCOCC2)cc1)N1CCCCCC1	27%[46.1 µM]	-11%	-85*	-13%
Cc1ccc(C)c(Nc2nc3nonc3nc2N2CCOCC2)c1	10%	9%	-5	-9%
C=Cn1ccnc1P(=S)(c1ccc(Cl)cc1)c1nccn1C=C	-2%[46.1 µM]	19%[46.1 µM]	-76*	-8%
COc1cccc(C(C)(O)c2nc(-c3cccs3)cs2)c1 (centres undefined)	.	.	-79*	-12%
COc1ccc(C(=O)c2oc3ccccc3c2N)cc1	-2%	1%	-67*	88%
